Screening results (PubChem BioAssay)
PABP1 MLLE inh: inhibitors of PABP1 MLLE–PAM2 peptide binding, primary screen, biochemical, fluorescence polarization, FITC-PAM2, GST-MLLE; inhibition, % at 20 µM; Polyadenylate-binding protein 1 (Homo sapiens), P11940; AID 588489, 2011; hit rate 0.36% among 360,000; in the data active means inhibition above about 35%, passing the limit was not always enough;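 further: plate controls were DMSO wells with GST-MLLE for no effect and wells lacking GST-MLLE protein for full effect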
PHOSPHO1 inh: PubChem AID 1565; Phosphoethanolamine/phosphocholine phosphatase (Homo sapiens), Q8TCT1; recombinant PHOSPHO1, absorbance phosphatase assay; inhibition, % at 13.3 µM; hit rate 1.1% among 290,000; in the data active means inhibition above about 60%
eIF4H FP inh: human eIF4H binding inhibitors, primary screen, translation initiation inhibitor project, biochemical, uHTS, fluorescence polarization; Eukaryotic translation initiation factor 4H (Homo sapiens), Q15056; eIF4H fluorescence polarization binding assay; inhibition, % at 35 µM; hit rate 0.94% among 290,000;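 further: calls also rest on retests at 20 µM and on dose response follow-up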
A3A deaminase: APOBEC3A ssDNA deaminase inhibitors, primary screen, selectivity assay for APOBEC3G inhibitor project, biochemical, FAM/TAMRA oligo cleavage fluorescence. DNA dC->dU-editing enzyme APOBEC-3A (Homo sapiens), P31941. recombinant A3A, FAM/TAMRA ssDNA deamination fluorescence. inhibition, % at 20 µM. hit rate 0.41% among 330,000. AID 493011, 2011;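 active means at least 40% inhibition at 20 µM here, with at most 30% in a related deaminase screen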;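 further: plate controls were A3A with DMSO for no effect and wells lacking A3A enzyme for full effect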
A3G deaminase: APOBEC3G DNA deaminase inhibitors, primary screen, biochemical, fluorescence, single-stranded DNA substrate, uHTS; DNA dC->dU-editing enzyme APOBEC-3G (Homo sapiens), Q9HC16; recombinant A3G, ssDNA deamination FAM/TAMRA fluorescence; inhibition, % at 20 µM; hit rate 0.28% among 330,000; AID 493012, 2011;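 active means inhibition of at least 40% at 20 µM, with no more than 30% in the related APOBEC3A deaminase screen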;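 further: plate controls were DMSO wells with A3G for no effect and wells lacking A3G enzyme for full effect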
PABP FP inh: PABP poly(A) RNA binding inhibitors, primary screen, biochemical, fluorescence polarization, uHTS; Polyadenylate-binding protein 1 (Homo sapiens), P11940; calls only at 35 µM; hit rate 1% among 290,000;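 further: calls also rest on retests at 20 µM and on dose response follow-up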
A3G conf: APOBEC3G deaminase inhibitor retest, confirmation, biochemical, fluorescence, single-stranded DNA substrate, single concentration | shares compounds with A3G deaminase | recombinant A3G ssDNA deaminase, UDG/FAM-TAMRA fluorescence | inhibition, % at 20 µM | hit rate 72% among 890 | AID 493152, 2011;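 active means inhibition reaching a set limit in any replicate at 20 µM, the limit being 80% of the first screen's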
UDG ctr A3G: E. coli UDG inhibitors, confirmation, counter-screen for APOBEC3G inhibitor project, biochemical, single concentration, fluorescence, FAM/TAMRA oligo | shares compounds with A3G deaminase | UDG counterscreen | 710 tested, under 10 active | inhibition, % at 20 µM;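 active means compounds giving 40% or more inhibition at 20 µM in any one of the three replicates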;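 further: plate controls were DMSO wells with UDG and oligo for no effect and DMSO wells lacking both for full effect; inhibitors lower the FAM signal released by uracil excision and alkaline cleavage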
* hit, by the source's call; i = inactive; ? = inconclusive; / = not tested or not shown. A selection: hits, their analogues and other compounds. The true share with any hit is near 2.6%. Unless noted, how the calls were made is not given here.

SMILES	PABP1 MLLE inh	PHOSPHO1 inh	eIF4H FP inh	A3A deaminase	A3G deaminase	PABP FP inh	A3G conf	UDG ctr A3G
Cc1noc(C)c1CSc1nnc(-c2ccccc2)n1Cc1ccco1	-73	45	6	-4	-8	i	/	/
COc1ccc(C(=O)NCCn2cc(SCC(=O)NCC3CCCO3)c3ccccc32)cc1 (centres undefined)	20	58	-2	3	-5	i	/	/
CC(=O)N/C(=C/c1ccccc1)C(=O)NC(Cc1ccccc1)C(=O)O (centres undefined)	13	8	1	2	43*	i	0	/
c1cncc(-c2nnc(-c3cccnc3)nn2)c1	41*	66*	-15	7	44*	i	22*	-1
Cc1ccc(C(=O)N2CCC3(CC2)NCCc2[nH]cnc23)cc1C	15	-33	/	-4	-8	/	/	/
O=[N+]([O-])c1cccc(/C=N/n2c(COc3ccccc3)n[nH]c2=S)c1	-26	27	-8	0	59*	i	73*	-3
CC1CCN(S(=O)(=O)c2ccc(C(=O)Nc3nnc(C4=COCCO4)o3)cc2)CC1	-1	3	-1	0	-3	i	/	/
COc1cc(Cl)c(C)cc1NC(=O)c1ccccc1NC(=O)CN1CCOCC1	-5	14	4	1	-1	i	/	/
O=S(=O)(c1ccc(Nc2ccc3c(c2)OCO3)nc1)N1CCOCC1	7	14	-3	1	44*	i	0	/
O=C(Nc1nc2ccccc2n1CCN1CCOCC1)c1ccc(COc2ccccc2Br)o1	0	32	4	2	4	i	/	/
Cc1cc(C(=O)CN2C(=O)C(=O)N(Cc3ccccc3)C2=O)c(C)n1-c1ccc2c(c1)OCCO2	-37	11	-3	-3	-6	i	/	/
COC(=O)c1sc(NC(=O)c2ccco2)nc1C	-1	3	-1	-4	-10	i	/	/
Clc1ccccc1-c1nnc2sc(CCc3ccccc3)nn12	6	63*	0	2	63*	i	51*	-2
Cc1ccc(/C=N/n2c(-c3cccnc3)n[nH]c2=S)s1	-46	10	0	-2	55*	i	71*	2
O=C(CSc1nc2ccccc2n1CCc1ccccc1)NC1CC1	-35	-7	-6	-3	-9	i	/	/
Cn1c(-c2ccc(C(C)(C)C)cc2)n[nH]c1=S	-14	69*	-10	-3	41*	i	73*	0
Cc1cccc(S(=O)(=O)C(C#N)c2nc3ccccc3nc2N2CC(C)OC(C)C2)c1 (centres undefined)	9	43	95	-4	-6	i	/	/
CCc1ccc(NC(=O)C(C)OC(=O)C2CCC(=O)N2)cc1 (centres undefined)	-3	33	6	-1	-9	i	/	/
COc1ccccc1N1CCN(S(=O)(=O)c2ccc3c(c2)NC(=O)C(C)S3)CC1 (centres undefined)	11	26	0	-3	-9	i	/	/
COCCCNC(=S)NNC(=S)Nc1ccccc1	30	-6	-4	2	42*	i	72*	2
CCN(C(=O)COC(=O)Cc1c[nH]c2ccccc12)C1CCS(=O)(=O)C1 (centres undefined)	-12	45	-7	-2	-6	i	/	/
S=c1[nH]nc(-c2ccccn2)n1/N=C/c1ccccc1	-17	42	7	-3	46*	i	78*	-1
Cn1nc(C(F)(F)F)c2cc(C(=O)O)sc21	-2	40	4	-2	-3	i	/	/
O=c1c2ccccc2sn1-c1ccc(S(=O)(=O)N2CCCC2)cc1	29	-18	4	4	78*	i	83*	/
